The source made the active and inactive calls.

The target of one experiment is Albumin (Bos taurus) (UniProt P02769). In words: bovine serum albumin binders on microarray, profiling panel, artefact control for SMM control protein annotation, biochemical, small-molecule microarray, Alexa647 label, 635/667 nm fluorescence (AID 1118).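 Note: score merges 667 nm emission intensity and signal-to-noise per printed compound spot.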 The note with it: BSA-A647 binding, fluorescence 635 nm, higher = more signal.
Sequence of Albumin (Bos taurus) (P02769 whole entry, looked up): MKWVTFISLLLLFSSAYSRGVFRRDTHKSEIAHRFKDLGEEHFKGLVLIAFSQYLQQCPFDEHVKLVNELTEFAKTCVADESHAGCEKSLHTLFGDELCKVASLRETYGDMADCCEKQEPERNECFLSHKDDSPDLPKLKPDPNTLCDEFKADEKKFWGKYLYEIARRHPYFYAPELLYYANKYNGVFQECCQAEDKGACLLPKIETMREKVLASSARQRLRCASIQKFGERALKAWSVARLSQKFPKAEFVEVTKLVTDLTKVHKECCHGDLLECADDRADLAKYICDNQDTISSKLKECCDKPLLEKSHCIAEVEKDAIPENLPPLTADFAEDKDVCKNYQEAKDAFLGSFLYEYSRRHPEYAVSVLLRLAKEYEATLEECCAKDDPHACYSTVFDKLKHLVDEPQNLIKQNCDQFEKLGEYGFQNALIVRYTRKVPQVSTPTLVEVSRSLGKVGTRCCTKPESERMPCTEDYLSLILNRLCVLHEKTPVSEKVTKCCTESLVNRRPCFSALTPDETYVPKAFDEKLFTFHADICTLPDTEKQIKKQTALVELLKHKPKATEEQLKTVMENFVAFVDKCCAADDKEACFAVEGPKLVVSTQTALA
A short description of experiment [1]: small-molecule microarray binders of probe aXIP, primary screen, biochemical, NeuroSMM set, 635/667 nm fluorescence (AID 1119).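 Note: probe is the protein aXip251-270 applied at 1 µg/mL to compound-printed slides; binding of probe to printed compounds measured as 667 nm fluorescence plus signal to noise.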 The note with it: higher = more signal, called active from +8 up or from −8 down.
The nature of experiment [2]: small-molecule binders of probe aNOTCH3, primary screen, biochemical, small-molecule microarray, 635/667 nm fluorescence (AID 1120).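 Note: probe is a biotin-tagged antibody raised against NOTCH3 rather than NOTCH3 protein; score merges spot fluorescence near 667 nm with spot signal to noise.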 The note with it: higher = more signal.
The nature of experiment [3]: small-molecule binders of probe aNOTCH2, primary screen, biochemical, small-molecule microarray, 635/667 nm fluorescence (AID 1121).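 Note: score merges feature fluorescence read at 667 nm with its signal to noise.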 The settings on record: higher = more signal.
The target of experiment [4] is Carbonic anhydrase 2 (Homo sapiens) (UniProt P00918). In words: CAII small-molecule binders, profiling panel, biochemical, small-molecule microarray, Alexa647-labelled CAII (AID 1122). The settings on record: CAII-A647 binding fluorescence, higher = more signal.
Experiment [5] is described as follows: COS7 lysate on small-molecule microarray, probe aHis, 635 nm (AID 1123).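 Note: z-score combines 667nm fluorescence intensity with signal-to-noise per printed compound spot.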 The settings on record: COS7 cell lysate, fluorescence, higher = more signal.
Experiment [6] in a line: compound binding in COS7 lysate, probe aLAP1, primary screen, cell lysate, small-molecule microarray (AID 1124).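 Note: lysate comes from COS7 cells expressing LAP1 and is applied at 0.3 µg/mL; score merges spot fluorescence near 667 nm with signal-to-noise over triplicate slides.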 The settings on record: probe aLAP1, fluorescence, higher = more signal.
The next experiment concerns Sam68 (KHDRBS1). Put plainly: Sam68 small-molecule binders, primary screen, biochemical, small-molecule microarray, 635 nm fluorescence (AID 1125).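 Note: score merges 667 nm channel intensity with signal to noise over triplicate slides.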 The settings on record: small-molecule microarray binding, higher = more signal.
Experiment [7] relates to Chordin-like protein 2 (CHRDL2). In words: CHRDL2 small-molecule binders, primary screen, biochemical, small-molecule microarray, 635 nm fluorescence (AID 1126).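 Note: printed compound slides probed with Chrdl2 protein at 4 µg/mL for 1 h at 4 C; score merges 667 nm emission intensity with signal to noise over three replicate slides.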 The note with it: small-molecule microarray binding, fluorescence 635 nm; higher = more signal.
The target of experiment [8] is Concanavalin-A (Canavalia ensiformis) (UniProt P02866). Put plainly: ConA small-molecule binders, primary screen, artefact control for SMM control protein annotation, biochemical, small-molecule microarray, Alexa647 label, 635 nm (AID 1127).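 Note: z combines 667 nm emission intensity with signal-to-noise across three replicate slides.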 The note with it: ConA-A647 binding fluorescence, higher = more signal.
Sequence of Concanavalin-A (Canavalia ensiformis) (P02866 whole entry, looked up): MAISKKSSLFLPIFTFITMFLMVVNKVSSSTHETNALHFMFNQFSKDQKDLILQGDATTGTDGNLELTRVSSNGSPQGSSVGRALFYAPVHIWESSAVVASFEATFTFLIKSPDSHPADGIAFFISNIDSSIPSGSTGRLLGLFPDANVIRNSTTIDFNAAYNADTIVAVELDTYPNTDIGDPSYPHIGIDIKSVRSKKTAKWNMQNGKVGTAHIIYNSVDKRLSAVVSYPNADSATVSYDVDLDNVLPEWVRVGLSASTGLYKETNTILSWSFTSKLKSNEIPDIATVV
A short description of experiment [9]: anti-His antibody binders, primary screen, artefact control for SMM control protein annotation, biochemical, small-molecule microarray, 635 nm fluorescence (AID 1128).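 Note: score merges feature fluorescence with signal-to-noise for each printed compound spot.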 The note with it: anti-His Alexa647 antibody binding, higher = more signal.
Experiment [10] deals with Human papillomavirus type 1a E7 protein (residues 1-88). In words: HPV1a E7 small-molecule binders, primary screen, biochemical, small-molecule microarray, residues 1-88, 635 nm (AID 1129). The settings on record: small-molecule microarray binding, fluorescence 635 nm; higher = more signal.
Experiment [11] concerns the target Focal adhesion kinase 1 (Homo sapiens) (UniProt Q05397). Put plainly: small-molecule microarray binders of FAK, primary screen, biochemical, 635/667 nm fluorescence, BSA, DTT (AID 1130).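 Note: composite of spot emission at 667 nm and signal to noise over triplicate slides.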 The settings on record: PTK2 binding, 635 nm fluorescence, higher = more signal.
Experiment [12] deals with Fibrinogen (Alexa647-labelled). In words: fibrinogen binders on compound microarrays, profiling panel, artefact control for SMM control-protein annotation, biochemical, small-molecule microarray, 635/667 nm fluorescence (AID 1131).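 Note: z-score merges 667 nm fluorescence with per-spot signal-to-noise over triplicate slides.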 The note with it: fibrinogen-A647 binding fluorescence, higher = more signal.
In experiment [13] the target is Follistatin (Homo sapiens) (UniProt P19883). In words: follistatin binders on small-molecule microarrays, primary screen, biochemical, small-molecule microarray, 635/667 nm fluorescence (AID 1132). The note with it: FST binding, 635 nm fluorescence, higher = more signal.
Sequence of Follistatin (Homo sapiens) (P19883 whole entry, looked up): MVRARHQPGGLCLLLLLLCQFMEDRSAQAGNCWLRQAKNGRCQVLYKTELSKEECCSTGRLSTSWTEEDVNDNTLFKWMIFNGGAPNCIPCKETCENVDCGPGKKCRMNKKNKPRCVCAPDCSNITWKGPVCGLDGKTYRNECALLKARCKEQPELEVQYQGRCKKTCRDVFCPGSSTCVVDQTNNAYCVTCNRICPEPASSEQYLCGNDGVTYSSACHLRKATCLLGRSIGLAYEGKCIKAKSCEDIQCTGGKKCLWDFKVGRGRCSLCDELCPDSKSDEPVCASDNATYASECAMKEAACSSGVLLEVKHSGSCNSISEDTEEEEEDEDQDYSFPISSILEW
For experiment [14], the target named is Fibroblast growth factor 2 (Homo sapiens) (UniProt P09038). Put plainly: FGF2 binders on small-molecule microarrays, primary screen, biochemical, small-molecule microarray, 635/667 nm fluorescence (AID 1133). The note with it: small-molecule microarray binding, FGF2, fluorescence 635/667; higher = more signal.
Sequence of Fibroblast growth factor 2 (Homo sapiens) (P09038 whole entry, looked up): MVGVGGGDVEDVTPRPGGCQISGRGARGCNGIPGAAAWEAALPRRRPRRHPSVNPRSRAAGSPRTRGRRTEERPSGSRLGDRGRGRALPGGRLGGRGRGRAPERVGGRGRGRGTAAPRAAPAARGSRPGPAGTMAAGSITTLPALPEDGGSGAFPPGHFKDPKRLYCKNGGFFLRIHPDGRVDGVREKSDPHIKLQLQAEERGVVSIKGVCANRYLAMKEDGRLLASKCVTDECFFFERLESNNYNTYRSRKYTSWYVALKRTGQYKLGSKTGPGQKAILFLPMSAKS
Experiment [15] can be described thus: mitochondrial membrane potential change in A549 cells, profiling panel, cell-based, JC-1 fluorescence, basal, 24 h, 100 nL (AID 1138).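 Note: A549 lung adenocarcinoma cells under basal conditions with no added stimulus; test concentration not given here.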 The settings on record: higher = more signal.
For the next experiment, the system named is Lefty1. In words: Lefty1 binders on small-molecule microarrays, primary screen, biochemical, small-molecule microarray, 635/667 nm fluorescence (AID 1139). The note with it: small-molecule microarray binding, fluorescence 635/667; higher = more signal.
In experiment [16] the test system is wheat germ agglutinin (Triticum aestivum), Alexa647-labelled. Put plainly: wheat germ agglutinin binders on compound microarrays, profiling panel, artefact control for SMM control-protein annotation, biochemical, small-molecule microarray, 635/667 nm fluorescence (AID 1140).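 Note: score merges 667 nm feature emission with signal to noise over triplicate slides.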 The settings on record: WGA-A647 binding, 635 nm fluorescence, higher = more signal.
Experiment [17] concerns the target Luciferin 4-monooxygenase (Photinus pyralis) (UniProt P08659). In words: firefly luciferase enzyme inhibitors, primary screen, biochemical, luminescence, purified enzyme, 2006 set (AID 1141).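 Note: cell-free assay with purified firefly luciferase at 100 ng per well in PBS; test concentration not given here.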 The note with it: SteadyGlo luminescence, 30 min, higher = more signal, called active from +8 up or from −8 down.

Sequence of Luciferin 4-monooxygenase (Photinus pyralis) (P08659 whole entry, looked up): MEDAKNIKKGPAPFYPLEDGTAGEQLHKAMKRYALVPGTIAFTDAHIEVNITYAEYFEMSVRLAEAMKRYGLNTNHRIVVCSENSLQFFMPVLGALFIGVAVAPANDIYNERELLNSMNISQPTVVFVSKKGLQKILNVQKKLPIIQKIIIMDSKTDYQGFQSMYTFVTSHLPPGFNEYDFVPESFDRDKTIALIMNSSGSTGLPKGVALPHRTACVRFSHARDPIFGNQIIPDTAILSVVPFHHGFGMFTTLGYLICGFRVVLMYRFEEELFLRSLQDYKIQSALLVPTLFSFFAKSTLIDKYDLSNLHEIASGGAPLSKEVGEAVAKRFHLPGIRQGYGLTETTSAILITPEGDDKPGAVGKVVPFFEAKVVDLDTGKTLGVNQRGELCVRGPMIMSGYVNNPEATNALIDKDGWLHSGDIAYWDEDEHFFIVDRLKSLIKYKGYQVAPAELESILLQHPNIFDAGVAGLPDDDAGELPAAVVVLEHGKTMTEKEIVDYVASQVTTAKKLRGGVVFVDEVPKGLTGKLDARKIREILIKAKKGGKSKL
Sequence of Focal adhesion kinase 1 (Homo sapiens) (Q05397 whole entry, looked up): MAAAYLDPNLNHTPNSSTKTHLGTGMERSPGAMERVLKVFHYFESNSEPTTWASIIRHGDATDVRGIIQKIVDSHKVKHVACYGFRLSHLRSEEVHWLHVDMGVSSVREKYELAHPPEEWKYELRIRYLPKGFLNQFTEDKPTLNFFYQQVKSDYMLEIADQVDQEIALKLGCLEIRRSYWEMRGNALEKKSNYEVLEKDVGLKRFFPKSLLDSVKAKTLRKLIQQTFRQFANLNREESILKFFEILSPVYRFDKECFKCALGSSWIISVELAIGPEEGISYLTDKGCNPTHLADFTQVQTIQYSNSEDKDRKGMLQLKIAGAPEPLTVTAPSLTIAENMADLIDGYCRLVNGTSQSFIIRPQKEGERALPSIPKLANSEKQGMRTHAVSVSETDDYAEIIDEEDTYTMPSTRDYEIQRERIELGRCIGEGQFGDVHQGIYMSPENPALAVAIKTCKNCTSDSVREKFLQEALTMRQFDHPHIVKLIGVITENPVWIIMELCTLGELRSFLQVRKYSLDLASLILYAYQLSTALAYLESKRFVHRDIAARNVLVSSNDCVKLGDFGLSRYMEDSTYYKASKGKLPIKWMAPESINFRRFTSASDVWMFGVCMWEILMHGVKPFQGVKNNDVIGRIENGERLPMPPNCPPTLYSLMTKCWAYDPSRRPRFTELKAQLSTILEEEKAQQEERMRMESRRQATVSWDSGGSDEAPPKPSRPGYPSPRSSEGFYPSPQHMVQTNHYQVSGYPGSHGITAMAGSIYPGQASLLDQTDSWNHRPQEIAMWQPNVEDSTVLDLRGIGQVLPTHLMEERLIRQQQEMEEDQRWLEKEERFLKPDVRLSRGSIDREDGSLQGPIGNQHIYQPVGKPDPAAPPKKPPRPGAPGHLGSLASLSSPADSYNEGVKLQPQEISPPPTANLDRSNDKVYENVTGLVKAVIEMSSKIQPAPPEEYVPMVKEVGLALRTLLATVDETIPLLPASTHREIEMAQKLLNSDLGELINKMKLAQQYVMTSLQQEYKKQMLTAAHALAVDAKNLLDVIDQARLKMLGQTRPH

For `COc1ccc(COC(=O)NN=C2C[C@@H](O)[C@@H](O)[C@@H]3[C@@H]4C(=O)N(C5CCCCC5)C(=O)[C@@H]4CC[C@@H]23)cc1`, the composite z-score in the experiment with Albumin (Bos taurus) was 0.157; in [2], 0.289; in experiment [3], -0.0256; in experiment [4] it was -0.143; in [5], 0.0678; in experiment [6], -0.253. For the same compound, the composite z-score in the experiment on Sam68 (KHDRBS1) is -0.0188; in experiment [7] it was -0.108; in [8] it was -0.35; in experiment [9], 0.123; in [10] it was -0.0517; in experiment [11], 0.0581. Besides, the composite z-score was 0.0695 in experiment [12]; -0.148 in [13]; -0.373 in [14]; -0.371 with Lefty1; 0.401 in experiment [16]. For the same compound, in experiment [1], the composite Z-score was -0.218 (inactive). Also, the z-score in experiment [15] was 0.847; in experiment [17] it was 0.0242 (inactive).
For `CCN1C(=O)[C@H]2[C@H]3[C@H](O)[C@H](O)CC(=NO[C@H](C)c4cn([C@@H]5COC[C@H]5O)nn4)[C@@H]3CC[C@H]2C1=O`, the composite z-score with Albumin (Bos taurus) is 0.0418; in experiment [2], -0.0948; in [3] it was -0.04; in experiment [4] it was -0.281; in experiment [5] it was 0.151; in experiment [6], -0.0932. Besides, the composite z-score with Sam68 (KHDRBS1) was 0.126; in [7], 0.244; in experiment [8], -0.0703; in experiment [9], -1.33; in [10] it was -0.0712; in [11] it was 0.339. The composite z-score is 0.178 in experiment [12]; -0.537 in experiment [13]; 0.092 in experiment [14]; 0.371 with Lefty1; -0.215 in experiment [16]. The composite Z-score in experiment [1] was -0.115 (inactive). The z-score in experiment [15] is -0.444; in experiment [17], 0.846 (inactive).
`O=C1[C@H]2[C@H]3[C@H](O)[C@H](O)CC(=NO[C@@H]4O[C@H](CO)[C@@H](O)[C@H](O)[C@H]4O)[C@@H]3CC[C@H]2C(=O)N1C[C@@H]1CCCO1`: the composite z-score in the experiment with Albumin (Bos taurus) is 0.587; in [2], -0.243; in experiment [3], -0.131; in experiment [4] it was 0.212; in [5] it was 0.146; in experiment [6], -0.136. For the same compound, the composite z-score turned out to be 1.1 in the experiment with Sam68 (KHDRBS1); 0.183 in experiment [7]; 0.51 in experiment [8]; 0.142 in experiment [9]; 1.15 in experiment [10]; 0.142 in [11]. Moreover, the composite z-score in experiment [12] was determined as 0.907; in [13] it was 0.396; in experiment [14], 0.4; in the experiment with Lefty1, 0.649; in experiment [16] it was 0.326. In addition, the composite Z-score in [1] is -0.258 (inactive). For the same compound, the z-score in experiment [15] is -1.08; in experiment [17] it was 0.954 (inactive).
Regarding `COC(=O)[C@H](C)NC(=O)CCC1CC(OC(=O)NCCc2ccc(F)cc2)CC2(CCCC(COC(=O)NCCOc3ccccc3)O2)O1` (stereo not given in full), the composite z-score in the experiment with Albumin (Bos taurus) is 0.752; in experiment [2] it was -0.029; in experiment [3], -0.0921; in [4] it was 0.282; in experiment [5], 1.21; in experiment [6], -0.0401. Besides, the composite z-score with Sam68 (KHDRBS1) was determined as 1.31; in [7], 1.03; in experiment [8] it was 1.02; in experiment [9], 0.989; in [10], 1.16; in experiment [11], 0.821. The composite z-score in experiment [12] is 0.659; in experiment [13], 0.826; in experiment [14], 0.307; in the experiment with Lefty1, 1.41; in experiment [16], 0.309. Moreover, in [1], the composite Z-score was 0.59 (inactive). The z-score in [15] was 1.08; in experiment [17] it was 0.549 (inactive).
For the compound `Cc1ccc(C(C)C)n1C(=O)OC(C)(C)C`, the composite z-score with Albumin (Bos taurus) is -0.0834; in experiment [2] it was -0.118; in experiment [3], -0.153; in experiment [4], -0.0359; in [5] it was 0.0884; in experiment [6], 0.322. The composite z-score is 0.456 with Sam68 (KHDRBS1); 0.501 in experiment [7]; 0.173 in experiment [8]; -0.165 in experiment [9]; 0.474 in experiment [10]; 0.691 in experiment [11]. The composite z-score in experiment [12] was -0.115; in experiment [13], 0.54; in [14], 0.29; in the experiment with Lefty1, 0.494; in experiment [16], 0.188. Moreover, the composite Z-score in experiment [1] is 1.17 (inactive). The figures for the z-score in [15] and in experiment [17] were 1.99 and -1.7 (inactive), respectively.
`CCN1C(=O)[C@H]2[C@H]3[C@H](O)[C@H](O)CC(=NO[C@@H]4O[C@H](CO)[C@@H](O)[C@H](O)[C@H]4O)[C@H]3CC[C@H]2C1=O`: the composite z-score in the experiment with Albumin (Bos taurus) is -0.0203; in experiment [2], -0.0783; in experiment [3], -0.148; in experiment [4] it was -0.0497; in experiment [5], -0.0296; in experiment [6] it was 0.212. Besides, the composite z-score was -0.305 with Sam68 (KHDRBS1); 0.43 in experiment [7]; 0.634 in [8]; 0.0595 in [9]; 0.512 in experiment [10]; 0.026 in experiment [11]. Also, the composite z-score in [12] was 0.16; in [13], 0.442; in [14] it was 0.922; in the experiment with Lefty1 it was 0.467; in experiment [16], 0.0622. In experiment [1], the composite Z-score was 0.121 (inactive). Besides, the z-score was -0.8 in experiment [15] and 0.217 (inactive) in experiment [17].

These data come from PubChem BioAssay.
